Here are results for 32 compounds from the supplement of paper PMC8007513.

This experiment concerns Trichoderma virens ATCC 9645. Briefly: growth yield (OD600) relative to untreated control; higher = less growth inhibition. Particulars: compound concentration: 100 uM. Summed up:
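Library compounds (100 μM final), with or without a co-applied biocide (200 ng ml^−1), were added to 100 μl aliquots of Trichoderma virens ATCC 9645 spores at 15,000 spores ml^−1 in potato dextrose broth. Cultures were grown at 30 °C in 96-well plates, and OD600 was measured at 40 h and 72 h. Each growth value is a mean of duplicate screens, expressed relative to the control with neither agent.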

Counter-ions that a name gives are not always drawn. ± gives the standard error. Screen size: about 1,300 compounds; about 75 (6%) showed an effect of 50% or more. The sample as a whole holds a higher share of strong results than the screen did.

`CCn1cc(C(=O)O)c(=O)c2cnc(N3CCNCC3)nc21` [Pipemidic acid] gave a growth yield (40 h) of 94.4 ± 3.5% and a growth yield (72 h) of 92.7%.
In the same order, the values of `CC(=O)Nc1c(I)c(C(=O)N[C@H]2C(O)O[C@H](CO)[C@@H](O)[C@@H]2O)c(I)c(N(C)C(C)=O)c1I` (some centres undefined) [Metrizamide] are 102 ± 13% and 105 ± 12%.
The matching figures for `COc1ccc(C(=O)c2ccccc2O)c(O)c1` [Dioxybenzone]: 22.2% and 45.1 ± 2.7%.
Turning to `Cc1ccc2c(c1)c1c3n2CCNC3CCC1` (centres undefined) [Pirlindole mesylate], the growth yield (40 h) turned out to be 101 ± 1.1% and the growth yield (72 h) is 104 ± 2.5%.
In the same order, the values of `Nc1ccc(C(=O)O)c(O)c1` [4-aminosalicylic acid] are 93.1% and 89.36 ± 0.42%.
Regarding `CC[N+](CC)(CC)CCC(O)(c1ccccc1)C1CCCCC1` (centres undefined) [Tridihexethyl chloride], the growth yield is, setting by setting: (40 h) 103 ± 6.3%; (72 h) 101 ± 4.5%.
In the same order, the values of `Cc1cc(C(C)(C)CC(C)(C)C)ccc1OCCOCC[N+](C)(C)Cc1ccccc1` [Methyl benzethonium chloride] are 1.43 ± 0.79% and 0.944 ± 0.52%.
On to `CCCCc1ccc2[nH]c(NC(=O)OC)nc2c1` [Parbendazole], for which the growth yield turned out to be 53.4 ± 1.9% (40 h) and 95.9 ± 10% (72 h).
In the same order, the values of `CCCCOc1cc(C(=O)NCCN(CC)CC)c2ccccc2n1` [Dibucaine] are 101.02 ± 1e-14% and 98.37 ± 0.21%.
Take `CCOCCn1c(N2CCCN(C)CC2)nc2ccccc21` [Emedastine]: the growth yield runs as follows: (40 h) 98.96 ± 0.16%; (72 h) 96.9 ± 2.7%.
In the case of `CC[C@H]1OC(=O)[C@H](C)[C@@H](O[C@H]2C[C@@](C)(OC)[C@@H](O)[C@H](C)O2)[C@H](C)[C@@H](O[C@@H]2O[C@H](C)C[C@H](N(C)C)[C@H]2O)[C@](C)(O)C[C@@H](C)/C(=N\OCOCCOC)[C@H](C)[C@@H](O)[C@]1(C)O` [Roxithromycin], the growth yield came to 97.85 ± 0.64% (40 h) and 96.7 ± 1.5% (72 h).
In the same order, the values of `N=C(N)N1CCc2ccccc2C1` [Debrisoquin sulfate] are 97.5 ± 1.3% and 101.8 ± 0.52%.
The matching figures for `Cc1cc2cc3c(C)cc(=O)oc3c(C)c2o1` [Trioxsalen]: 42.1 ± 0.48% and 73.7 ± 4.5%.
The matching figures for `COc1ccc2cc([C@@H](C)C(=O)O)ccc2c1` [(R) -Naproxen sodium salt]: 84.5 ± 7% and 87.2 ± 6.4%.
Consider `CCn1cc(C(=O)O)c(=O)c2cnc(N3CCCC3)nc21` [Piromidic acid], for which the growth yield reads like this: (40 h) 90.5 ± 5.7%; (72 h) 92.1 ± 4%.
The matching figures for `CC1=C(C(=O)O)N2C(=O)[C@@H](NC(=O)[C@H](N)c3ccc(O)cc3)[C@H]2SC1` [Cefadroxil]: 104 ± 8.9% and 106 ± 9.1%.
As for `N#Cc1ccc(C(c2ccc(C#N)cc2)n2cncn2)cc1` [Letrozole], the growth yield was determined as 103 ± 1.1% (40 h) and 101.5 ± 0.42% (72 h).
For the compound `O=c1[nH]c(=O)n([C@H]2C[C@H](O)[C@@H](CO)O2)cc1C(F)(F)F` [Trifluridine], the growth yield (40 h) came out at 109.9 ± 0.95% and the growth yield (72 h) turned out to be 106 ± 1.1%.
The matching figures for `COc1ccc(-c2ccc3cc(C(=O)O)ccc3c2)cc1C12CC3CC(CC(C3)C1)C2` [Adapalene]: 107 ± 1.9% and 106.6 ± 0.84%.
In the same order, the values of `CN[C@@H]1[C@H](O[C@H]2[C@H](O[C@H]3[C@H](O)[C@@H](O)[C@H](NC(=N)N)[C@@H](O)[C@@H]3NC(=N)N)O[C@@H](C)[C@]2(O)CO)O[C@@H](CO)[C@H](O)[C@H]1O` [Dihydrostreptomycin sulfate] are 96.9% and 98%.
In the same order, the values of `COc1ccc(C(Cl)=C(c2ccc(OC)cc2)c2ccc(OC)cc2)cc1` [Chlorotrianisene] are 101 ± 2.7% and 96.7 ± 1.5%.
Consider `CC(=O)[C@H]1CC[C@H]2[C@@H]3C=CC4=CC(=O)CC[C@@]4(C)[C@@H]3CC[C@]12C` [Dydrogesterone], for which the growth yield by setting is: (40 h) 78.3 ± 1.1%; (72 h) 79.9 ± 2.1%.
The matching figures for `CC(C)(C(=O)c1cccnc1)c1cccnc1` [Metyrapone]: 91 ± 3% and 88.4 ± 2.6%.
The matching figures for `CC(Oc1c(Cl)cccc1Cl)C1=NCCN1` (centres undefined) [Lofexidine]: 104 ± 1.3% and 105 ± 1.1%.
In the same order, the values of `Cc1cc(NS(=O)(=O)c2ccc(N)cc2)no1` [Sulfamethoxazole] are 40 ± 4.8% and 82.9 ± 2.1%.
With `CC[N+](C)(CC)CCOC(=O)C1c2ccccc2Oc2ccccc21` [Methantheline bromide], the growth yield came to 110 ± 1.8% (40 h) and 108 ± 1.3% (72 h).
The matching figures for `COc1c2occc2c(OC)c2c(=O)cc(C)oc12` [Khellin]: 97.7 ± 1.8% and 95.1 ± 5.1%.
The matching figures for `CCCCC(CC)CNC(=N)NC(=N)NCCCCCCNC(=N)NC(=N)NCC(CC)CCCC` (centres undefined) [Alexidine dihydrochloride]: 1.91 ± 0.32% and 1.89 ± 0.63%.
The matching figures for `Cc1scc2c1N(C(=O)CN1CCN(C)CC1)c1ccccc1NC2=O` [Telenzepine dihydrochloride]: 99.75 ± 0.32% and 103 ± 1.1%.
In the case of `CC(=C(CCO)SSCC1CCCO1)N(C=O)Cc1cnc(C)nc1N` (stereo in doubt) [Fursultiamine Hydrochloride], the growth yield stood at 104 ± 5.2% (40 h) and 101 ± 3.1% (72 h).
`Cc1nnc(NS(=O)(=O)c2ccc(N)cc2)s1` [Sulfamethizole] had a growth yield (40 h) of 100.4 ± 0.32% and a growth yield (72 h) of 99.74 ± 0.1%.
The matching figures for `CN(C)CC/C=C1/c2ccccc2Sc2ccc(Cl)cc21` [Chlorprothixene hydrochloride]: 70.5 ± 6.3% and 90.8 ± 2.7%.
